# Compound activity as filed in PubChem.
# Rows were chosen to be rich in hits. Some 5.2% of all compounds tested hit in one or more screens of this group.
# IDH1 R132H inh = human IDH1 R132H inhibition; IDH1-R132H enzyme, NADPH consumption, diaphorase/resazurin fluorescence; Potency, µM (highest dose often 76.6 µM), for inactives: at the top dose activity change, negative = inhibition, usual class: inhibitors; 390,000 tested, 0.093% active; AID 602179; further: nearly all actives have a fitted effect of over 65% in size
#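 IDH1-R132H (0.5 ug/mL dispensed) in pH 7.5 Tris buffer was preincubated 30 min with compound, then given a substrate mix of 0.016 mM NADPH and 2 mM alpha-KG for 80 min at room temperature; remaining NADPH was read by diaphorase/resazurin fluorescence.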
# PLK1 PBD block = PLK1 (human) polo-box domain binding inhibition; P53350; Plk1 PBD binding of FITC phosphopeptide, fluorescence polarization; Potency, µM, inactives show max response, negative = inhibition, actives largely listed as inhibitors; 360,000 tested, 2.8% active; AID 720504; further: series mostly up to about 57 µM; nearly all actives have a fitted effect of over 65% in size
# Target sequence (P53350 whole entry, looked up, the tested form may be a part): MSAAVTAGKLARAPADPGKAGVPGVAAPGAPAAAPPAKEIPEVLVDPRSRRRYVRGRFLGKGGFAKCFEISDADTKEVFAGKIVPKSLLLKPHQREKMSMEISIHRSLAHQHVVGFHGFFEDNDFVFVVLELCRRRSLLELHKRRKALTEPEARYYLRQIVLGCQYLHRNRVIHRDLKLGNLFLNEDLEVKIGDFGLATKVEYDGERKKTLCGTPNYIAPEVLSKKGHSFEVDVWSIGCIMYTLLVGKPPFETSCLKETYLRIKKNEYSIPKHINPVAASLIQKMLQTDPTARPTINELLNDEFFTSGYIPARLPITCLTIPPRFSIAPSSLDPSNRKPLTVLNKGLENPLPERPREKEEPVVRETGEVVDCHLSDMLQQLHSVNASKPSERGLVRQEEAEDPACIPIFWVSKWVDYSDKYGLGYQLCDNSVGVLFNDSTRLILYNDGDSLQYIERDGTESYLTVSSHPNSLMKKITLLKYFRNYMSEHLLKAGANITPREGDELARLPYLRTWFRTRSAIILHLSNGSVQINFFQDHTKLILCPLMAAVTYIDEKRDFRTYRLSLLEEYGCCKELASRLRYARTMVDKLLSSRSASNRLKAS
# VDR inh = vitamin D3 receptor (human) inhibition; P11473; 400,000 tested, 0.93% active; VDR-SRC2-3 peptide fluorescence polarization, 2 h; Potency, µM, inactives show max response, negative = inhibition, hits mostly inhibitors
#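 Reagent solutions, kept cold and dark, are dispensed first; compounds are then pinned in at 23 nl, plates briefly spun, and incubated 2 h at ambient temperature. Inhibition of VDR–SRC2-3 peptide binding is read by fluorescence polarization.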
# TrxR1 inh = rat TrxR1 inhibition | O89049 | recombinant rTrxR1, NADPH fluorescence consumption, selenite substrate | Potency, µM (series often up to 114 µM), for inactives: at the highest dose activity change, negative = inhibition, actives largely listed as inhibitors | 390,000 tested, 1% active; further: nearly all actives have a fitted effect of over 65% in size
#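 Rat TrxR1 (90 nM in the dispensed reagent) was pre-reduced with 400 uM NADPH for 5 min at room temperature, then incubated with compound for 15 min. After 400 uM selenite was added, NADPH fluorescence (Ex 340/Em 450 nm) was followed for 8 min.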
# Sfp inh = blocks B. subtilis Sfp PPTase activity; Potency, µM, for inactives: largest response in the series, negative = inhibition, actives largely listed as inhibitors; Q9F4F7; AID 1490; 310,000 tested, 3.5% active; Biochemical Sfp PPTase activity, qHTS;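 further: the enzyme is Sfp with the accession as filed and its product quenches rhodamine fluorescence; 0% = enzyme reaction without inhibitor and -100% = no enzyme wells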
#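 Sfp 15 nM + cpd, 15 min RT; start w/ rhodamine-CoA 5 uM, BHQ-2-YbbR 12.5 uM (final); 50 mM Hepes pH 7.6, 10 mM MgCl2, 0.01% NP-40, 0.01% BSA; read 525/598 nm at 0 and 30 min.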
# TrxR1 substrate = rat thioredoxin reductase 1 substrate activity | O89049 | purified TrxR1 substrate turnover, NADPH consumption readout | Potency, µM (series often up to 114 µM), for the others: at the highest dose activity change, negative = substrate turnover | 390,000 tested, 0.01% active; further: nearly all actives have a fitted effect of over 50% in size
#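 Rat TrxR1, dispensed at 90 nM, was prereduced with 400 uM NADPH (final) for 5 min at ~22 deg C, then incubated with compound 15 min before 400 uM selenite. A first-read NADPH fluorescence drop versus no-compound background flagged substrates.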
# * = called active by the depositor; ? = inconclusive; . = not tested or not shown; [ ] = dose if it differs, or a comment. The call rests on the fitted dose curve; in most records, active means well fitted curve in the direction sought with a large enough effect; inconclusive means small, poorly fitted or top-dose-only effect, or another doubt; inactive means no such curve, though single readings can be large; an effect the other way counts as inactive or inconclusive. Unless noted, on the % scale 0 is the no-effect control and ±100 the full control effect; potency means the concentration at half of the fitted maximal effect.
SMILES,IDH1 R132H inh,PLK1 PBD block,VDR inh,TrxR1 inh,Sfp inh,TrxR1 substrate
CCNC(=O)C1(C)CCCCN1Cc1ccc(C#N)cc1 (stereo not drawn),.,-2%,.,.,.,.
O=[N+]([O-])c1cccc(S(=O)(=O)Nc2nc3ccccc3nc2Nc2cccc(S(=O)(=O)N3CCCCC3)c2)c1,?,24µM*,2%,-22%,-29%,-5%
CCN(c1ccccc1)S(=O)(=O)c1csc(C(N)=O)c1,-9%,27µM*,-16%,12%,26%,5%
O=C(CSc1nccn1-c1ncc(C(F)(F)F)cc1Cl)c1ccc(Cl)cc1,5%,?,45µM*,-22%,-13%,-8%
COc1ccccc1-c1nnc(SCC(=O)NNC(=O)c2ccccc2F)n1C,2%,0%,-5%,11%,.,4%
CCCNC(=O)CCCCn1c(=S)[nH]c2c([nH]c3ccc(OC)cc32)c1=O,-2%,21µM*,?,27%,-9%,-1%
Cc1ccccc1N1C(S)=C(C#N)C(=O)NC1c1ccco1 (stereo not drawn),-4%,?,79µM*,-33%,13µM*,0%
CC(=O)OCCNc1cc(SCc2ccco2)c2nonc2c1[N+](=O)[O-],6%,?,-27%,22µM*,45µM*,-9%
CC(C)CSc1nc(N)nc2c1ncn2C1OC(CO)C(O)C1O (stereo not drawn),1%,-4%,1%,22%[57.1 µM],.,3%[57.1 µM]
Cc1ccc(NC(=O)CN2CCN(c3ccccn3)CC2)c(Cl)c1,7%,-5%,14%,-2%[11.4 µM],79µM*,-7%[11.4 µM]
COC(=O)c1ccc(COC(=O)CNS(=O)(=O)c2ccccc2)cc1,5%,4%,12%,23%,9%,8%
COc1ccc(N(C(=O)c2cccnc2)S(=O)(=O)c2cccc([N+](=O)[O-])c2)cc1,0%,-24%,-9%,-16%[57.1 µM],15%,0%[57.1 µM]
COC(=O)N1CCCCC1c1cc(C(=O)NCc2cccnc2)no1 (stereo not drawn),.,-10%,.,.,.,.
O=C(Nc1ccc(F)c(Cl)c1)N1CCN(C(=O)c2nsc3ccccc23)CC1,.,.,13%,7%,.,1%
C(=C\c1ccccc1)/CSc1nnc(-c2ccncc2)n1Cc1ccco1,6%,-20%,0%,?,50µM*,-9%
Brc1ccccc1-c1nnc(CSc2nncn2-c2ccccc2)o1,4%,27µM*,-18%,-3%,-11%,-1%
Cc1cc(C=C2C(=O)c3ccccc3C2=O)c(C)n1C,-2%,-14%,-19%,-12%,-6%,-10%
CCCCn1c(N)c(Sc2ccccc2[N+](=O)[O-])c(=O)[nH]c1=O,8%,3%,-4%,6%,12%,2%
CCOC(=O)c1c[nH]c2c(Cl)ccc(Cl)c2c1=O,5%,-7%,9%,-4%[57.1 µM],8%,-12%
N#CCCN(Cc1cccnc1)C(=S)NCc1ccco1,-7%,-24%,-8%,0%,25µM*,-4%
CCOc1ccc2[nH]c(=O)c(C(c3nnnn3C3CCCCC3)N3CCN(C)CC3)cc2c1 (stereo not drawn),5%,-5%,5%,?,2%,26%
O=C(O)c1ccc(N2C(=O)/C(=C/C=C/c3ccccc3)SC2=S)cc1,12%,27µM*,-10%,-10%,6%,3%
O=C(CCl)N1N=C(c2ccco2)CC1c1cccs1 (stereo not drawn),-3%,-13%,-20%,2µM*,28µM*,0%
Clc1ccc2nc(-c3cccs3)c(Nc3ccc4c(c3)OCCO4)n2c1,-8%,.,-23%,-7%,.,-7%
O=C(NCc1ccco1)c1ccc2c(=O)n(Cc3ccco3)c(SCC(=O)N3CCCC3)nc2c1,5%,-29%,6%,-30%,40µM*,1%
SMILES,IDH1 R132H inh,PLK1 PBD block,VDR inh,TrxR1 inh,Sfp inh,TrxR1 substrate
Cc1ccc2[nH]c(=S)cc(C)c2c1,4%,6µM*,-22%,?,?,-14%
N#Cc1c(-c2ccco2)c2c([nH]c1=S)CCCC2,0%,12µM*,-10%,?,4.5µM*,-6%
CCCCCC(NC(=O)C1CCN(C(=O)[C@@H](NS(=O)(=O)c2ccc(C)cc2)C(C)C)CC1)C(=O)O (stereo partly drawn),-2%,3%,-1%,12%,13%,1%
COc1cc(OC)c2c(c1C(CCN1CCN(c3ccccc3)CC1)c1ccc(N(C)C)cc1)OC(=O)CC2c1ccc(N(C)C)cc1 (stereo not drawn),.,.,-6%,-6%,7%,-8%
CCOC(=O)c1c(C)oc2ccc(O)c(CN3CCCCC3)c12,-4%,2%,1%,0%,-4%,0%
CC(C)(C)NC(=O)C(c1ccc(F)cc1)N(CCc1ccccc1)C(=O)c1ccn[nH]1 (stereo not drawn),4%,27µM*,-6%,12%[57.1 µM],9%,-4%
Cc1ccc(CN(C(=O)COc2ccc(Cl)cc2Cl)C2CCS(=O)(=O)C2)o1 (stereo not drawn),.,.,2%,-14%,.,-7%
O=C(COC(=O)c1ccco1)Nc1ccccc1[N+](=O)[O-],1%,-6%,-21%,27%[57.1 µM],20%,9%[57.1 µM]
O=C(O)Cc1sc(-c2ccccc2)nc1-c1ccccc1,-9%,-20%,22%,14%,-5%,8%
CC(=O)C1=C(O)C(=O)N(Cc2cccnc2)C1c1ccc(O)cc1 (stereo not drawn),1%,27µM*,-1%,-1%[57.1 µM],11%,-8%[57.1 µM]
COC(=O)C1=C(C(=O)OC)[C@@H]2N(C)c3ccc(OC)cc3[C@@]23C[C@@H](C(=O)OC)N(S(=O)(=O)c2ccc4c(c2)OCCN4C)C3=N1,.,.,.,.,2%,.
CCOC(=O)CCP(=O)(O)C(O)c1ccccc1 (stereo not drawn),12%,24µM*,-6%,-5%[57.1 µM],0%,7%
CC(C)c1nn2c(=O)cc(COC(=O)c3ccc(NC(=O)c4ccccc4Cl)cc3)nc2s1,8%,.,19%,4%[57.1 µM],.,-1%[57.1 µM]
N#Cc1c(-c2ccco2)nc(SCC(=O)Nc2cccc(Cl)c2)[nH]c1=O,1%,-7%,-21%,14µM*,50µM*,-4%
CN(C(=S)Nc1ccc(SC(F)F)cc1)c1ccc(O)cc1,3%,?,-25%,?,32µM*,0%
CCOC(=O)C1CCCN(CC(=O)c2ccc(F)cc2)C1 (stereo not drawn),-4%,-4%,-27%,-10%[57.1 µM],50µM*,5%[57.1 µM]
